Screens: PubChem, National Center for Advancing Translational Sciences (NCATS)
Rows were chosen to be rich in hits. Some 18% of all compounds tested hit in one or more screens of this group.
IL-1B inflam inh: inhibitors of inflammasome signaling (IL-1 beta secretion). THP-1 LPS/ATP IL-1B secretion, AlphaLISA, 16 h; stronger effect = lower value. actives 4.7% (n = 360,000). AID 743279. activity change, % at 57.5 µM; in the data active = activity change below about -50%; inconclusive = mostly about -30% to -49%
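THP-1 cells pretreated 1 hr with compounds (up to 57.5 uM final), then stimulated with LPS (250 ng/mL final) plus ATP (1.25 mM final); secreted IL-1B measured by AlphaLISA after 16 hr, decreased signal indicating inhibition.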
DT40 TDP1 CPT: growth inhibition of DT40 Tdp1-/-;hTDP1 cells with camptothecin (screen for TDP1 inhibitors); chicken DT40 Tdp1-/-;hTDP1 cells + 20 nM CPT, ATP luminescence, 48 h; Potency, µM (top dose mostly 46.2 µM), most hits filed as inhibitors; actives 12% (n = 420,000); also: nearly all actives have a fitted effect of over 55% in size
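Chicken DT40 Tdp1-/- cells stably complemented with human TDP1 were seeded at 400 cells/well in medium containing 20 nM camptothecin, exposed to pin-transferred compounds, and grown at 37 °C for at least 48 hr. Viability was read as ATP luminescence.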
RORgamma inh: blocks mouse ROR gamma transcriptional activity; P51450; actives 5.4% (n = 310,000); Potency, µM (titrated, usually from 53.6 µM), hits mostly inhibitors; Drosophila S2 Gal4-RORgamma UAS-luciferase reporter, 20 h; also: nearly all actives have a fitted effect of over 60% in size
Target sequence (P51450 whole entry, looked up, the tested form may be a part): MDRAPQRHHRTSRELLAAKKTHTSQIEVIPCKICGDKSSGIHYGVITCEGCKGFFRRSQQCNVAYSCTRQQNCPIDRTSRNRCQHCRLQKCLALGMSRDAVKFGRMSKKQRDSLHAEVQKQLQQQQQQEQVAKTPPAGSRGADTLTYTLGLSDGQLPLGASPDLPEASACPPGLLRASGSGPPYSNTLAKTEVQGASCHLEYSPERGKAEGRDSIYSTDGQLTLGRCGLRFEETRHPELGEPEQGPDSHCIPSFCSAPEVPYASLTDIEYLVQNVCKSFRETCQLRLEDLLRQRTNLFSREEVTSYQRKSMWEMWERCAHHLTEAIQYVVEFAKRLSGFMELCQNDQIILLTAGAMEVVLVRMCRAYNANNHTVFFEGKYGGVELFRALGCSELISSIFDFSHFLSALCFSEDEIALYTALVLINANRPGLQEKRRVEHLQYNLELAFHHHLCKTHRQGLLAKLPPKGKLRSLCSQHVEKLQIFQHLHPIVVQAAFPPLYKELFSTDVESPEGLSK
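In this cell-based reporter format, copper sulfate (700 uM final) drives Gal4–ROR gamma fusion expression from a metallothionein promoter in Drosophila Schneider cells; compounds preincubated 1 hr, reporter read after 20 hr at ambient temperature.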
DT40 TDP1 no CPT: qHTS for Inhibitors of human tyrosyl-DNA phosphodiesterase 1 (TDP1): qHTS in cells in absence of CPT; Potency, µM (titrated, usually from 46.2 µM), usual class: inhibitors; AID 686978, 2013; actives 15% (n = 420,000); DT40 Tdp1-/- hTDP1 cells, no CPT, ATP luminescence, 48 h; also: nearly all actives have a fitted effect of over 55% in size
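Camptothecin absent (DMSO only). Human TDP1-complemented DT40 knockout cells, 400 cells/well, 37 °C for minimum 48 hr; ATP measured via CellTiter-Glo, 30 min dark incubation, luminescence.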
LDHA inh: inhibitors of human lactate dehydrogenase A; activity change, % (values are at about 110 or 230 µM); purified LDHA, NADH/diaphorase-resazurin fluorescence; stronger effect = lower value; P00338; AID 1347041; actives 0.15% (n = 480,000); in the data active = activity change below about -30%; inconclusive = mostly about -25% to -30%
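Enzyme activity of human lactate dehydrogenase 5 (2 nM; 0.06 mM NADH, 0.2 mM pyruvate, 5 min, RT) is measured via a resazurin/diaphorase fluorescence readout of residual NADH.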
VP16 counter: inhibits Gal4-VP16 luciferase reporter, ROR gamma counter-screen; Drosophila S2 Gal4-VP16 UAS-luciferase, luminescence, 20 h; AID 2546; Potency, µM (series often up to 53.6 µM), usual class: inhibitors; actives 3.5% (n = 310,000);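 also: Gal4-VP16 expression switched on by copper sulfate through the metallothionein promoter; nearly all actives have a fitted effect of over 50% in size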
A number is an active result; 0 = inactive; ? = inconclusive; - = not tested or not shown; [ ] = remark or other dose. Unless noted, calls follow the shape of the dose curve; as a rule, active = well fitted curve in the direction sought with a large enough effect; inconclusive = small, poorly fitted or top-dose-only effect, or another doubt; inactive = no such curve, though single readings can be large; an effect the other way counts as inactive or inconclusive.

SMILES	IL-1B inflam inh	DT40 TDP1 CPT	RORgamma inh	DT40 TDP1 no CPT	LDHA inh	VP16 counter
CCCCNC(=O)C1CCC(CNS(=O)(=O)c2ccc(C)cc2)CC1 (configuration not stated)	0	0	0	0	0	0
Cc1ccc(/C=C/c2onc(C)c2S(=O)(=O)N2CCC(C(=O)N(CCC(C)C)Cc3ccco3)CC2)cc1	-	?	-	16µM	0	-
COc1ccc(NC(=O)CSc2nc3ccccc3nc2N2CCCC2)c(OC)c1	0	?	0	?	0	0
CC(C)(C)c1nn(-c2ccccc2)c2[nH]c(=O)c(CNCc3ccc4c(c3)OCO4)cc12	0	18µM	?	?	0	0
CCCCN1C[C@H](CSC)[C@@H](CC(=O)Nc2ccc(Br)cc2)C1=O	0	?	-	23.1µM	0	-
C[C@H](NC(=O)c1[nH]cnc1C(=O)Nc1ccccc1)C(=O)OC(C)(C)C	0	?	2.82µM	?	0	11.2µM
CCOc1ccc(/C=N/OCc2ccc(F)cc2Cl)cc1	-	-	-	-	0	-
COc1ccc(CN(C(=O)CSc2nnc(-c3c[nH]c4ccccc34)o2)c2ccc(F)cc2)cc1OC	-83	8.2µM	?	9.2µM	0	0
CCCCn1c(N)c(N(Cc2ccccc2OC)C(=O)c2ccc([N+](=O)[O-])s2)c(=O)[nH]c1=O	0	?	-	18µM	0	-
CCOC(=O)C[C@H]1c2cc(F)ccc2S(=O)(=O)N1c1ccccc1	0	?	-	?	0	-
CCc1nc(SC)ncc1C(=O)N1CCN(c2cc(C)ccc2C)CC1	-	0	-	15µM	0	-
Cc1ccc(-c2csc(NC(=O)Cc3ccc(F)cc3)n2)o1	-64.6	0	0	0	0	0[10 µM]
Cc1ccccc1NC(=O)c1ccc(F)c(S(=O)(=O)NC2CCCC2)c1	-	0	-	0	0	-
Cc1ccc(NC(=S)NNC(=S)NCc2ccccc2)cc1	0	0	0	0	0	0
COC(=O)N1C(=O)[C@](c2ccc(Cl)cc2)(C(C)C)N1C(=O)OC	-	13µM	0	23.1µM	0	0
C/C=C(\C)C(=O)OC(C)(C)[C@H]1Cc2cc3ccc(=O)oc3cc2O1	0	23µM	0	?	0	0
Cc1ccc2nc(SCc3nc4ccccc4c(=O)[nH]3)[nH]c2c1	-97.8	?	0	20.6µM	0	?
Cc1ccc([N+](=O)[O-])c(OCCN2CCC(Cc3ccccc3)CC2)c1	-99	?	0	?	0	0
CCN1C(=O)[C@H]2[C@@H](c3ccc(C(F)(F)F)cc3)N[C@]3(CCCN(Cc4ccc(C(F)(F)F)cc4)C3=O)[C@H]2C1=O	0	12µM	-	12µM	0	-
COc1cccc(C(O)C2OC(=O)c3ccccc32)c1OC (configuration not stated)	0	0	-	9.2µM	0	-
Cc1cc(NC(=O)C(=O)NCCN2CCN(C(=O)c3cccs3)CC2)ccc1Br	?	?	?	?	0	0
CCc1cccc(C)c1NC(=O)Cn1ccn(-c2ccc(OC)cc2)c(=O)c1=O	-	-	-	-	0	-
CCCCCCCc1ccc(-c2ccc(OC(F)(F)F)cc2)nc1	-	-	-	-	0	-
CCc1cc2c(=O)c(-c3cnn(-c4ccccc4)c3)c(C)oc2cc1OCC(=O)Nc1ccc(F)c(F)c1	0	15µM	0	9.2µM	0	0
C=CCn1c(COc2ccc(CC)cc2)nnc1SC/C(O)=C(\C#N)c1nc2ccccc2[nH]1	0	0	11.2µM	0	0	?
SMILES	IL-1B inflam inh	DT40 TDP1 CPT	RORgamma inh	DT40 TDP1 no CPT	LDHA inh	VP16 counter
Cc1ccsc1CNC(=O)c1nccnc1N	-	-	-	-	0	-
COc1cc(OC)c(NC(=S)Nc2cc(Cl)cc(Cl)c2)cc1Cl	-91.5	?	12.6µM	?	0	?
O=C(CC12CC3CC(CC(Br)(C3)C1)C2)OC(C(=O)c1c[nH]c2ccccc12)c1ccccc1 (configuration not stated)	-	-	-	-	0	-
COc1ccc(Cl)cc1NC(=S)NC(=O)c1ccc2c(c1)OCO2	0	0	-	0	0	-
Cc1ccc(C(=O)Nc2ccc3oc(-c4ccncc4)nc3c2)cc1C	-	-	-	-	0	-
Fc1cc(Br)ccc1OCc1coc(-c2ccccc2)n1	-	-	-	-	0	-
COc1ccccc1Nc1nn2c(=O)c3ccc(C(=O)Nc4ccc(F)cc4)cc3nc2s1	-	2.59µM	-	5.8µM	0	-
COc1cc(/C=C(\C#N)c2nc3ccc(C)cc3[nH]2)cc([N+](=O)[O-])c1O	0	?	0	21µM	0	0
Cc1ccc(N=Cc2c(O)ccc3ccccc23)cc1F	0	0	5µM	?	0	?
CCOc1ccccc1NC(=O)C1CC(=O)Nc2nc3ccccc3n21 (configuration not stated)	-	-	-	-	0	-
CCC(C)NC(=O)c1cn(CC)c2cc(N3CCN(C(=O)c4ccco4)CC3)c(F)cc2c1=O (configuration not stated)	0	16.4µM	0	13µM	0	0
CCN1CCSc2ccc(C(=O)NCc3ccc(OC)cc3)cc21	-	0	-	?	0	-
Cc1ccc2nc(/C(C#N)=C/c3cc(C)c(C)cc3C)[nH]c2c1	-	-	-	-	0	-
Cc1cc(SCC(=O)NC(N)=O)nc2c(C)cccc12	-	-	-	-	0	-
Cc1ccc2nc(-c3ccc(NC(=O)COC(=O)c4ccc(=O)[nH]c4)cc3)sc2c1	0	0	0.28µM	0	0	5µM
Cc1ccc(CSc2nccc(-c3c(C)nc4ccccn34)n2)cc1	0	?	?	16.4µM	0	0
CCOc1ccc(S(=O)(=O)Nc2cccc(N(C)S(C)(=O)=O)c2)cc1	0	23µM	0	12µM	0	0
Cc1ccc(C2(C)NC(=O)N(Cc3coc(-c4cccs4)n3)C2=O)cc1 (configuration not stated)	-	-	-	-	0	-
COc1cc(/C=C(\C#N)c2nc3ccccc3[nH]2)cc(Br)c1OCc1ccccc1	0	18µM	?	21µM	0	?
CCN1CCN(C(C)CNC(=O)NCc2nc(C)cs2)CC1 (configuration not stated)	-	-	-	-	0	-
O=C(NCC1(N2CCCCC2)CCCCC1)C1CCN(C(=O)c2ccc(F)cc2)CC1	-	-	-	-	0	-
OC(CNCCc1ccc(Cl)cc1)COc1ccc2ccccc2c1 (configuration not stated)	-106	?	?	?	0	?
O=C(/C=C/c1ccc(-c2ccccc2)cc1)c1ccccc1	-	-	-	-	0	-
Cc1ccc(-c2cc3c(n2-c2ccc(F)cc2)CC(C)(C)CC3=O)cc1	-	16.4µM	-	18.4µM	0	-
C=CCn1c(SCC(N)=O)nc2c1c(=O)[nH]c(=O)n2C	-	-	-	-	0	-
SMILES	IL-1B inflam inh	DT40 TDP1 CPT	RORgamma inh	DT40 TDP1 no CPT	LDHA inh	VP16 counter
O=C(Cn1c(=O)n(Cc2ccco2)c(=O)c2c3c(sc21)CCCC3)Nc1ccccc1	0	?	0	?	0	0
CN(C)S(=O)(=O)c1ccc(C(=O)NCCSc2c(-c3ccc(Br)cc3)[nH]c3ccccc23)cc1	-	4.1µM	-	2.3µM	0	-
CCN(C(=O)COC(=O)c1n[nH]c2ccccc12)C1CCCCC1	-	-	-	-	0	-
CC(C)C[C@@H](CN1CCC[C@H]1CN1C(=O)C(=O)NC[C@@H]1Cc1ccccc1)N1C[C@H](Cc2ccc(O)cc2)N(CCc2ccccc2)C(=O)C1=O	0	?	-	?	0	-
O=C(NC(NC(=S)Nc1ccc(F)c([N+](=O)[O-])c1)C(Cl)(Cl)Cl)C(c1ccccc1)c1ccccc1 (configuration not stated)	-	-	4µM	-	-	5µM
Oc1ccc(-c2cnns2)c(O)c1	?	4.11µM	?	4.61µM	0	?
CCCCCCC[N+](CC)(CC)CCCCc1ccc(Cl)cc1	?	0.651µM	0	0.206µM	0	0
